Data taken from the supplement of paper PMC6555819.

Legend:
Experiment in all cases: PBM binding z-score (relative to random genomic background probes); higher = stronger binding; sequences stand for … in GC…GCGATTGACAGCGTAGAATGAAGG
[1] = tested on: FXR:RXRa (NR concentration 270 nM, RXRa partner concentration 90 nM)
Outline: (§1)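 Ligand-free nuclear receptor dimers were bound for 1 h to custom Agilent 4×180K protein-binding microarrays. Detection used antibodies against each partner (one per run). Binding z-scores rest on regression-normalized fluorescence, with random background probes as the reference.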

[2] = tested on: LXRa:RXRa (NR concentration 270 nM, RXRa partner concentration 90 nM)
Outline: as §1

[3] = tested on: LXRa homodimer (NR concentration 270 nM)
Outline: as §1

[4] = tested on: LXRb:RXRa (NR concentration 270 nM, RXRa partner concentration 90 nM)
Outline: as §1

[5] = tested on: LXRb homodimer (NR concentration 270 nM)
Outline: as §1

[6] = tested on: PPARa:RXRa (NR concentration 270 nM, RXRa partner concentration 90 nM)
Outline: as §1

[7] = tested on: PPARg:RXRa (NR concentration 180 nM, RXRa partner concentration 90 nM)
Outline: as §1

[8] = tested on: PPARg:RXRa 270nM:90nM, anti-RXR (NR concentration 270 nM, RXRa partner concentration 90 nM)
Outline: as §1

[9] = tested on: PPARg:RXRa 30nM:10nM, anti-RXR (NR concentration 30 nM, RXRa partner concentration 10 nM)
Outline: as §1

[10] = tested on: PPARg:RXRa 90nM:30nM, anti-RXR (NR concentration 90 nM, RXRa partner concentration 30 nM)
Outline: as §1

[11] = tested on: PPARg:RXRa DBDmut IVT, anti-RXR (DBD mutation: RXRa K156A/R161A, NR concentration 270 nM, RXRa partner concentration 90 nM)
Outline: as §1

[12] = tested on: PPARg:RXRa IVT, anti-PPARg (NR concentration 270 nM, RXRa partner concentration 90 nM)
Outline: as §1

[13] = tested on: PPARg DBDmut:RXRa IVT, anti-PPARg (DBD mutation: PPARg1 K132A/R137A, NR concentration 270 nM, RXRa partner concentration 90 nM)
Outline: as §1

[14] = tested on: PPARg DBDmut IVT, anti-PPARg (DBD mutation: PPARg1 K132A/R137A, NR concentration 270 nM)
Outline: as §1

[15] = tested on: PPARg homodimer (NR concentration 180 nM)
Outline: as §1

[16] = tested on: PXR:RXRa (NR concentration 270 nM, RXRa partner concentration 90 nM)
Outline: as §1

[17] = tested on: PXR homodimer (NR concentration 270 nM)
Outline: as §1

[18] = tested on: RARa:RXR (NR concentration 270 nM, RXRa partner concentration 90 nM)
Outline: as §1

[19] = tested on: RARa homodimer (NR concentration 270 nM)
Outline: as §1

[20] = tested on: RARb:RXRa (NR concentration 270 nM, RXRa partner concentration 90 nM)
Outline: as §1

Sequence	PBM binding z-score [1]	PBM binding z-score [2]	PBM binding z-score [3]	PBM binding z-score [4]	PBM binding z-score [5]	PBM binding z-score [6]	PBM binding z-score [7]	PBM binding z-score [8]	PBM binding z-score [9]	PBM binding z-score [10]	PBM binding z-score [11]	PBM binding z-score [12]	PBM binding z-score [13]	PBM binding z-score [14]	PBM binding z-score [15]	PBM binding z-score [16]	PBM binding z-score [17]	PBM binding z-score [18]	PBM binding z-score [19]	PBM binding z-score [20]
ACAGACAGGTGAGGGAAGGTAACTCAGCTGGACG	0.596	0.155	-0.368	-0.181	-0.443	0.389	0.791	-0.0319	-0.39	-0.182	0.476	0.747	0.431	-0.614	-0.102	-0.00447	-0.0527	0.343	-0.347	0.622
AGAACCAGGGCACGCTGAGTTGATAGCAGAGTAG	-0.172	0.136	-0.611	-0.397	-1.03	1.29	1.55	1.19	-0.116	0.466	4.22	3.95	0.0191	-0.605	-0.0465	0.357	-0.341	0.14	-0.234	1.34
CCTTACGGGTCAAAGTTATAGCACGGGTGGTACG	6.21	3.95	0.182	3.42	0.711	5.06	5.04	5.46	2.56	4.63	1.88	3.45	0.255	0.0478	2.1	3.35	0.317	4.38	1	3.7
GATACAGGGTCAAGGCCAGAGTGCGCGTATTGAT	6.68	4.01	0.0458	3.51	-0.343	5.4	5.81	5.34	2.09	4	2.75	4.1	0.884	0.0154	3.05	3.92	0.307	4.99	1.02	4.28
ACTTGTTGGTCAGCTGAGGTCACACACAATTCGG	3.37	3.31	2.13	3.51	0.632	3.79	1.8	2.46	0.673	1.95	1.72	2.7	1.08	0.437	2.22	5.63	1.27	4.54	0.13	3.71
TCTATGAGTTGAAGGGCAACCGACGAGTCCGTTT	0.419	0.7	-0.373	0.405	-0.437	1.2	0.607	1.51	2.54	2.22	1.46	0.477	-0.166	0.0578	-0.142	0.853	0.0161	0.674	-0.22	1.37
TGAATGAGGTTGAAGATCAGGGAACGTGGCGTCG	0.0849	0.195	-0.576	-0.271	0.232	0.989	1.11	2.33	0.813	1.97	-0.653	0.294	0.451	0.38	-0.432	-0.193	-0.315	0.257	-0.208	0.206
